From PubChem
A selection: hits, their analogues and other compounds. The true share with any hit is near 3.7%.
HepG2 viability: HepG2 cytotoxicity, counter-screen for TGF-b inhibitors | HepG2 CAGA-GFP viability, ATP luminescence, 18 h | Potency, µM (titrated, usually from 46.1 µM), without a hit: at the highest dose activity change, negative = cytotoxicity, hits mostly cytotoxic | 410,000 compounds, 0.76% hits
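CellTiter-Glo luminescence gave cytotoxicity after 18 hours at 37 degrees C. The cells were HepG2 CAGA-GFP in 1% FBS DMEM, stimulated with 500 pg/mL TGF-beta after compound addition. %Activity was normalised to no-cell wells (complete cell-killing) and DMSO (no toxicity), and curves were fitted and classified.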
ATXN2 expr inh: reduces ATXN2 reporter expression in HEK-293 cells; Potency, µM (titrated, usually from 57 µM), for the others: at the top dose activity change, negative = inhibition, actives largely listed as inhibitors; 360,000 compounds, 0.72% hits; HEK-293 ATXN2-luciferase reporter, luminescence, 24 h; further: on the % scale 0 is the no-effect control and ±100 the full control effect; nearly all actives have a fitted effect of over 55% in size
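qHTS (up to 57 uM final) was run with 24 h compound exposure of reporter cells at 37 °C. Each well was multiplexed: SteadyGlo luminescence measured ATXN2-luciferase expression after a fluorogenic Gly-Phe-AFC viability readout (25 uM final).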
ATXN viability: cell viability loss in ATXN counter-screen; S2 cells (HEK-293 line with an ATXN2-luciferase reporter) viability, CellTiter-Fluor protease fluorescence, 24 h; Potency, µM (doses to about 56.7 µM), most hits filed as cytotoxic; 400,000 compounds, 0.49% hits; AID 651635; further: nearly all actives have a fitted effect of over 40% in size
TGFb inhibitor: TGF-b pathway inhibition | HepG2 CAGA-GFP TGF-b/SMAD3 reporter, GFP fluorescence, 18 h; TGF-beta stimulated, 500 pg/mL final | Potency, µM (titrated, usually from 46.1 µM), without a hit: top-dose activity, negative = inhibition, most hits filed as inhibitors | 410,000 compounds, 1.2% hits; further: on the % scale 0 is the no-effect control and ±100 the full control effect; nearly all actives have a fitted effect of over 65% in size
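GFP signal (ex488/em500-530) from TGF-beta-stimulated HEPG2 CAGA-GFP cells, 500 pg/mL final, 18 h at 37 degrees C in DMEM plus 1% FBS, normalized to unstimulated and DMSO-stimulated controls.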
GLP1R inv ag: inverse agonists of human GLP-1 receptor; Potency, µM (highest dose often 38.3 µM), for the others: top-dose activity change, negative = inhibition, hits mostly inhibitors; 410,000 compounds, 1.6% hits; P43220; HEK293 GLP-1R CRE-luciferase, luminescence, 24 h; GLP-1R form is constitutively active; further: on the % scale 0 is the no-effect control and ±100 the full control effect; nearly all actives have a fitted effect of over 55% in size
Target sequence (P43220 whole entry, looked up): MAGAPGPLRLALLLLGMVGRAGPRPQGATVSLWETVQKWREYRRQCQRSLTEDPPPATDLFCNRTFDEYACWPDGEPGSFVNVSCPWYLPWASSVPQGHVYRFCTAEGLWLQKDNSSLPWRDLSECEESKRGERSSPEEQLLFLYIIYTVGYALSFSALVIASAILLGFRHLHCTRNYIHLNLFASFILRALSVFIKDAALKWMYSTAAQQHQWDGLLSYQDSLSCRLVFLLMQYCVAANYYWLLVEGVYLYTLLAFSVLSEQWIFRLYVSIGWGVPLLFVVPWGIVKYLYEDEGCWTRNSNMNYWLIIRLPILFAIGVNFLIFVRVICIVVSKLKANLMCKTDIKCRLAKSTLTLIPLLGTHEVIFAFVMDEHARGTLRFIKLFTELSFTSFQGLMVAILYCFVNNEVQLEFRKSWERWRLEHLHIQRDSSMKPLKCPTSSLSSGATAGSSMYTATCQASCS
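Inverse agonists were sought by their lowering of basal cAMP reporter luciferase output in HEK293 cells stably carrying constitutively active human GLP-1R, after 24 h compound treatment.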
GLP1R ag: activates the human GLP-1 receptor | 380,000 compounds, 0.007% hits | Potency, µM (titrated, usually from 45.6 µM), for the others: top-dose activation, usual class: activators | AID 624172 | HEK293 GLP-1R CRE-luciferase, luminescence, 4-6 h; cells express a hypersensitive GLP-1R form | P43220; further: % of control where 0% means no effect
* = called active by the depositor; ! = not confirmed by another sample. The call rests on the fitted dose curve; in most records, active means well fitted curve in the direction sought with a large enough effect; inconclusive means small, poorly fitted or top-dose-only effect, or another doubt; inactive means no such curve, though single readings can be large; an effect the other way counts as inactive or inconclusive. Potency means the concentration at half of the fitted maximal effect.

What do the screens show for `COc1cc2c(NC3CCN(C(C)C)CC3)nc(N3CCCN(C)CC3)nc2cc1OCCCN1CCCC1`?
HepG2 viability: 1.0%; TGFb inhibitor: inconclusive

How did Cc1ccc(CN2CCC(c3cc(-c4cccs4)n[nH]3)CC2)cc1 do in these assays?
HepG2 viability: -26.0%; ATXN2 expr inh: -24.5%; ATXN viability: inactive; TGFb inhibitor: -20.2%; GLP1R inv ag: inconclusive; GLP1R ag: 2.6%

Results for CCc1ccc(NC(=O)c2ccc3c(=O)n4c(nc3c2)CCCCC4)cc1 ?
HepG2 viability: -25.9%; ATXN2 expr inh: inconclusive; ATXN viability: inconclusive; TGFb inhibitor: -22.3%; GLP1R inv ag: inconclusive; GLP1R ag: 5.7%

What do the screens show for `Nc1nc(-c2nn(Cc3ccccc3F)c3ncccc23)nc(N)c1N1CCOCC1`?
ATXN2 expr inh: -11.4%

What do the screens show for `O=C(Nc1cccc(Nc2ncc(Br)c(NCCc3cnc[nH]3)n2)c1)N1CCCC1`?
ATXN2 expr inh: 19.3µM*

Results for COc1cc(Br)c(C[N+]2(CCOCCC3CCC4CC3C4(C)C)CCOCC2)cc1OC (stereo not given) ?
ATXN viability: inactive; GLP1R ag: 0.8%

How did CN(C)CCCNc1ncnc2c1c(-c1ccccc1)cn2-c1ccccc1 do in these assays?
HepG2 viability: -95.8%; ATXN2 expr inh: inconclusive; ATXN viability: inconclusive; TGFb inhibitor: inconclusive; GLP1R inv ag: 3.98µM*; GLP1R ag: 11.3%

How did COc1cccc(/C=C/c2onc(C)c2S(=O)(=O)N2CCC(C(=O)N3CCC(C)CC3)CC2)c1 do in these assays?
HepG2 viability: 2.7%; TGFb inhibitor: inconclusive; GLP1R inv ag: 12.0%

Results for O=C(NCCCCc1ccccc1)c1ccccc1Cl ?
HepG2 viability: 0.0%; ATXN2 expr inh: 29.7%; ATXN viability: inactive; TGFb inhibitor: 33.2%; GLP1R inv ag: 5.01µM*; GLP1R ag: 9.4%

How did Cc1cccc(Nc2cc(C)nc3ccccc23)c1 do in these assays?
HepG2 viability: -4.0%; ATXN2 expr inh: -25.3%; ATXN viability: inactive; TGFb inhibitor: 9.5%; GLP1R inv ag: -10.8%; GLP1R ag: 10.1%

How did S=C(NCCCc1cnc[nH]1)NCCCN(CCc1ccccc1)c1ccc(Br)cn1 do in these assays?
HepG2 viability: -52.6%; TGFb inhibitor: inconclusive

What do the screens show for `CC12CCC=CC1C(c1cccc([N+](=O)[O-])c1)N(Cc1ccccc1)C2=O` (stereo not given)?
HepG2 viability: -15.8%; TGFb inhibitor: inconclusive

How did Cc1ccc(NC(=S)NC(NC(=O)c2ccccc2C)C(Cl)(Cl)Cl)c(C)c1 (stereo not given) do in these assays?
HepG2 viability: -31.0%; ATXN2 expr inh: 1.3%; ATXN viability: inactive; TGFb inhibitor: 22.4µM*; GLP1R inv ag: 5.62µM*; GLP1R ag: -9.2%

What do the screens show for `CS(=O)(=O)c1ccc(S(=O)CC(=O)Oc2ccc(Cl)cc2)c([N+](=O)[O-])c1` (stereo not given)?
HepG2 viability: 17.8µM*; ATXN2 expr inh: inconclusive; ATXN viability: inconclusive; TGFb inhibitor: inconclusive; GLP1R inv ag: inconclusive; GLP1R ag: -0.4%

What do the screens show for `CC(=O)Nc1cc(NC(C)=O)cc(-c2nc3ccccc3[nH]2)c1`?
HepG2 viability: 12.6µM*!; ATXN2 expr inh: inconclusive; ATXN viability: 31.6µM*!; TGFb inhibitor: 7.08µM*!; GLP1R inv ag: 10.3%; GLP1R ag: -1.5%
